Source: PubChem BioAssay AID1159580 (chemical genetic matrix, 2015)
Where “and” joins values, the source holds several entries; their conditions need not be identical. Equal values may be shown once. Hit rate of the full screen: of about 5,500 compounds, about 2,000 (36%) were called active. Not shown: some 18% with an inconclusive outcome. No stated cut-off is given here; in the data, active means normalized growth mostly below about 0.91 (no sharp cut-off); inconclusive means no clear call, values can overlap the other calls; inactive means mostly above about 0.92. The list shows a part of the results.

Test: chemical genetic growth profiling, strain panel (AID 1159580);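 further: tested at 20 µM; growth read once vehicle control cultures reached saturation at 30 °C; 1 = growth at the plate median or of vehicle wells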
Details: growth OD

Measured: normalized growth

COc1ccc2cc([C@H](C)C(=O)O)ccc2c1
active: S. cerevisiae deletion strains, locus YLR113W, strain HOG1, stronger effect = lower value 0.757 | S. cerevisiae deletion strains, locus YNL298W, strain CLA4, stronger effect = lower value 0.848 | S. cerevisiae deletion strains, locus YPL256C, strain CLN2, stronger effect = lower value 0.807
inactive: S. cerevisiae deletion strains, locus YJR075W, strain HOC1, stronger effect = lower value 1.01 and 0.988 | S. cerevisiae deletion strains, locus YKL009W, strain mrt4, stronger effect = lower value 0.916 | S. cerevisiae deletion strains, locus YKL068W, stronger effect = lower value 0.983 | S. cerevisiae deletion strains, locus YKL085W, strain MDH1 (second series), stronger effect = lower value 0.977 | S. cerevisiae deletion strains, locus YKL085W, strain MDH1, stronger effect = lower value 0.977 | S. cerevisiae deletion strains, locus YKL160W, strain elf1, stronger effect = lower value 0.988 | S. cerevisiae deletion strains, locus YKL190W, strain CNB1, stronger effect = lower value 1 | S. cerevisiae deletion strains, locus YKR001C, strain vps1, stronger effect = lower value 0.943 | S. cerevisiae deletion strains, locus YKR026C, strain gcn3, stronger effect = lower value 0.983 | S. cerevisiae deletion strains, locus YKR091W, strain srl3, stronger effect = lower value 0.982 | S. cerevisiae deletion strains, locus YLL001W, strain dnm1, stronger effect = lower value 0.982 | S. cerevisiae deletion strains, locus YLL026W, stronger effect = lower value 0.997 | S. cerevisiae deletion strains, locus YLL041C, strain sdh2, stronger effect = lower value 0.971 | S. cerevisiae deletion strains, locus YLR027C, strain aat2, stronger effect = lower value 0.971 | S. cerevisiae deletion strains, locus YLR039C, strain RIC1, stronger effect = lower value 0.929 | S. cerevisiae deletion strains, locus YLR058C, strain SHM2, stronger effect = lower value 1.01 | S. cerevisiae deletion strains, locus YLR102C, strain apc9, stronger effect = lower value 0.986 | S. cerevisiae deletion strains, locus YLR221C, strain rsa3, stronger effect = lower value 0.993 | S. cerevisiae deletion strains, locus YLR258W, strain gsy2, stronger effect = lower value 0.982 | S. cerevisiae deletion strains, locus YLR262C, strain YPT6 (second series), stronger effect = lower value 0.944 | S. cerevisiae deletion strains, locus YLR262C, strain YPT6, stronger effect = lower value 0.903 | S. cerevisiae deletion strains, locus YLR268W, strain sec22, stronger effect = lower value 1.05 | S. cerevisiae deletion strains, locus YLR320W, strain mms22, stronger effect = lower value 0.955 | S. cerevisiae deletion strains, locus YLR330W, strain CHS5, stronger effect = lower value 0.997 | S. cerevisiae deletion strains, locus YLR342W, strain FKS1 (second series), stronger effect = lower value 0.98 | S. cerevisiae deletion strains, locus YLR342W, strain FKS1, stronger effect = lower value 0.967 | S. cerevisiae deletion strains, locus YLR357W, strain rsc2, stronger effect = lower value 0.963 | S. cerevisiae deletion strains, locus YLR370C, strain arc18, stronger effect = lower value 0.971 | S. cerevisiae deletion strains, locus YLR371W, strain rom2, stronger effect = lower value 0.989 | S. cerevisiae deletion strains, locus YLR384C, strain iki3, stronger effect = lower value 0.976 | S. cerevisiae deletion strains, locus YLR418C, strain cdc73, stronger effect = lower value 0.971 | S. cerevisiae deletion strains, locus YML016C, strain PPZ1, stronger effect = lower value 1 | S. cerevisiae deletion strains, locus YML032C, strain rad52, stronger effect = lower value 1 | S. cerevisiae deletion strains, locus YML120C, strain ndi1, stronger effect = lower value 0.99 | S. cerevisiae deletion strains, locus YML124C, strain tub3, stronger effect = lower value 0.992 | S. cerevisiae deletion strains, locus YMR058W, strain fet3, stronger effect = lower value 0.969 | S. cerevisiae deletion strains, locus YMR078C, strain ctf18, stronger effect = lower value 0.977 | S. cerevisiae deletion strains, locus YMR125W, strain sto1, stronger effect = lower value 0.972 | S. cerevisiae deletion strains, locus YMR129W, stronger effect = lower value 0.96 | S. cerevisiae deletion strains, locus YMR205C, strain PFK2, stronger effect = lower value 0.974 | S. cerevisiae deletion strains, locus YMR223W, strain ubp8, stronger effect = lower value 0.963 | S. cerevisiae deletion strains, locus YMR231W, strain pep5, stronger effect = lower value 0.987 | S. cerevisiae deletion strains, locus YMR263W, strain SAP30, stronger effect = lower value 1.01 and 0.996 | S. cerevisiae deletion strains, locus YMR307W, strain GAS1, stronger effect = lower value 0.955 | S. cerevisiae deletion strains, locus YNL067W, strain RPL9B, stronger effect = lower value 1.02 | S. cerevisiae deletion strains, locus YNL071W, strain lat1, stronger effect = lower value 0.96 | S. cerevisiae deletion strains, locus YNL128W, strain TEP1, stronger effect = lower value 0.996 and 0.976 | S. cerevisiae deletion strains, locus YNL153C, strain GIM3, stronger effect = lower value 1.02 and 1.01 | S. cerevisiae deletion strains, locus YNL175C, strain NOP13, stronger effect = lower value 0.964 | S. cerevisiae deletion strains, locus YNL183C, strain NPR1, stronger effect = lower value 0.88 | S. cerevisiae deletion strains, locus YNL197C, strain WHI3, stronger effect = lower value 0.963 | S. cerevisiae deletion strains, locus YNL209W, strain ssb2, stronger effect = lower value 0.978 | S. cerevisiae deletion strains, locus YNL224C, strain SQS1, stronger effect = lower value 0.978 | S. cerevisiae deletion strains, locus YNL233W, strain BNI4, stronger effect = lower value 1.02 | S. cerevisiae deletion strains, locus YNL248C, strain rpa49, stronger effect = lower value 0.977 | S. cerevisiae deletion strains, locus YNL250W, strain rad50, stronger effect = lower value 0.928 | S. cerevisiae deletion strains, locus YNL271C, strain bni1, stronger effect = lower value 0.938 | S. cerevisiae deletion strains, locus YNL307C, strain MCK1, stronger effect = lower value 0.98 | S. cerevisiae deletion strains, locus YNL322C, strain KRE1 (second series), stronger effect = lower value 0.938 | S. cerevisiae deletion strains, locus YNL322C, strain KRE1, stronger effect = lower value 1.01 and 0.995 | S. cerevisiae deletion strains, locus YNR049C, strain mso1, stronger effect = lower value 0.972 | S. cerevisiae deletion strains, locus YNR052C, strain pop2, stronger effect = lower value 0.969 | S. cerevisiae deletion strains, locus YOL006C, strain TOP1, stronger effect = lower value 1.06 | S. cerevisiae deletion strains, locus YOL012C, strain htz1 1.17 | S. cerevisiae deletion strains, locus YOL147C, strain pex11, stronger effect = lower value 0.994 | S. cerevisiae deletion strains, locus YOR001W, strain rrp6, stronger effect = lower value 0.957 | S. cerevisiae deletion strains, locus YOR061W, strain CKA2, stronger effect = lower value 1 | S. cerevisiae deletion strains, locus YOR069W, strain VPS5, stronger effect = lower value 1 | S. cerevisiae deletion strains, locus YOR070C, strain gyp1, stronger effect = lower value 0.978 | S. cerevisiae deletion strains, locus YOR080W, strain dia2, stronger effect = lower value 0.976 | S. cerevisiae deletion strains, locus YOR083W, strain WHI5 (second series), stronger effect = lower value 0.972 | S. cerevisiae deletion strains, locus YOR083W, strain WHI5, stronger effect = lower value 1.01 | S. cerevisiae deletion strains, locus YOR106W, strain vam3, stronger effect = lower value 0.978 | S. cerevisiae deletion strains, locus YOR136W, strain idh2, stronger effect = lower value 0.993 | S. cerevisiae deletion strains, locus YOR144C, strain elg1, stronger effect = lower value 0.995 | S. cerevisiae deletion strains, locus YOR184W, strain ser1, stronger effect = lower value 0.958 | S. cerevisiae deletion strains, locus YOR231W, strain MKK1, stronger effect = lower value 0.898 | S. cerevisiae deletion strains, locus YOR265W, strain rbl2, stronger effect = lower value 0.994 | S. cerevisiae deletion strains, locus YOR270C, strain vph1, stronger effect = lower value 0.938 | S. cerevisiae deletion strains, locus YOR290C, strain snf2, stronger effect = lower value 0.937 | S. cerevisiae deletion strains, locus YOR316C, strain cot1, stronger effect = lower value 0.999 | S. cerevisiae deletion strains, locus YPL051W, strain arl3, stronger effect = lower value 0.994 | S. cerevisiae deletion strains, locus YPL055C, strain LGE1, stronger effect = lower value 0.99 and 0.992 | S. cerevisiae deletion strains, locus YPL078C, strain atp4, stronger effect = lower value 0.979 | S. cerevisiae deletion strains, locus YPL106C, strain sse1, stronger effect = lower value 0.994 | S. cerevisiae deletion strains, locus YPL240C, strain hsp82, stronger effect = lower value 0.993 | S. cerevisiae deletion strains, locus YPL241C, strain CIN2, stronger effect = lower value 1 | S. cerevisiae deletion strains, locus YPR119W, strain clb2, stronger effect = lower value 0.977 | S. cerevisiae deletion strains, locus YPR141C, strain kar3, stronger effect = lower value 0.961 | S. cerevisiae deletion strains, locus YPR163C, strain tif3, stronger effect = lower value 0.987 | S. cerevisiae deletion strains, locus YPR167C, strain met16, stronger effect = lower value 0.986 | S. cerevisiae deletion strains, strain wtn01, stronger effect = lower value 1.01 | S. cerevisiae strains, strain wild type, stronger effect = lower value 1
